Molecules are shown by their SMILES. In all, about 39,000 compounds went through this assay and about 3,300 (8.5%) were called active. The sample as a whole holds a higher share of actives than the screen did.

Here are results for 75 compounds from the antibiotic and cytotoxicity screens of Wong et al. (2023).

This assay deals with HepG2. As to the kind of experiment: cytotoxicity call (relative viability < 0.9). The settings on record: 10 µM.
Take `C[N+](C)(C)CCCCCCNC(=O)[C@H]1C[C@H]2C(=O)N3CCC[C@H]3C(=O)N2[C@H]1c1cccc(OCCO)c1`: the cytotoxicity call is “inactive”. As for `COc1ccc(NC(=O)Nc2ccc3c(c2)C(=O)N([C@H](C)CO)C[C@@H](C)[C@H](CN(C)S(=O)(=O)c2ccc(Cl)cc2)OCCCC[C@@H](C)O3)cc1`, the cytotoxicity call was “active”.

For `Cc1ccc(S(=O)(=O)N(C)C[C@H]2Oc3c(NC(=O)c4cnccn4)cccc3C(=O)N([C@@H](C)CO)C[C@@H]2C)cc1`, the cytotoxicity call was “inactive”. Next, `COc1ccc(C#Cc2ccc3c(c2)[C@]2(C(=O)N3)[C@H](C(=O)N3CCN(c4ncccn4)CC3)[C@H]3C(=O)O[C@H](c4ccccc4)[C@H](c4ccccc4)N3[C@@H]2c2ccc(OCCO)cc2)cc1`: “inactive”; `CC(C)NC(=O)Nc1ccc2c(c1)C(=O)N([C@@H](C)CO)C[C@@H](C)[C@@H](CN(C)Cc1ccc(-c3ccccc3)cc1)O2`: “active”; `COc1ccc2c3c(n(c2c1)C)[C@@H](CO)N(C[C@]13CCN(CC1)Cc1ccncc1)C(=O)CN1CCOCC1`: “inactive”. Next, `CC(C)c1cc(N2CC[C@@H](N)C2)nc(N)n1`: “inactive”; `Cc1ccc(S(=O)(=O)N(C)C[C@H]2Oc3ccc(NS(=O)(=O)c4cn(C)cn4)cc3C(=O)N([C@H](C)CO)C[C@H]2C)cc1`: “inactive”. On to `COc1ccc(S(=O)(=O)N(C)C[C@@H]2OCCCC[C@@H](C)Oc3ccc(NS(=O)(=O)c4ccc(Cl)cc4)cc3C(=O)N([C@H](C)CO)C[C@H]2C)cc1`, for which the cytotoxicity call was “active”.

As to `C[C@@H]1CN([C@@H](C)CO)C(=O)Cc2cc(NC(=O)Nc3ccc(C(F)(F)F)cc3)ccc2O[C@H]1CN(C)Cc1ccc(C(F)(F)F)cc1`, the cytotoxicity call was “active”.

As to `COc1ccccc1CN1C(=O)c2ccccc2[C@](Cc2ccccc2I)(C(=O)NCCN2CCOCC2)[C@@H]1c1ccc(CO)cc1`, the cytotoxicity call was “inactive”. As to `COC(=O)c1c(C#N)c(N)nc2c1CCC2`, the cytotoxicity call was “inactive”. Next, `O=C(C[C@H]1C[C@H]2c3cc(NS(=O)(=O)c4ccc(F)cc4)ccc3O[C@H]2[C@H](CO)O1)NCc1ccc(Oc2ccccc2)cc1`: “active”; `CC(C)NC(=O)N(C)C[C@H]1Oc2ccc(NC(=O)Cc3ccccc3)cc2CC(=O)N([C@H](C)CO)C[C@@H]1C`: “inactive”; `CC(CCC(=O)O)C1CCC2C3C(O)CC4CC(O)CCC4(C)C3CCC12C` (stereo not given): “inactive”. Next, `COCC(=O)N(C)C[C@H]1Oc2cc(C#C[C@@H](C)O)ccc2S(=O)(=O)N([C@@H](C)CO)C[C@H]1C`: “inactive”; `COc1ccccc1CNC(=O)C[C@H]1C[C@H]2c3cc(NC(=O)c4ccc5c(c4)OCO5)ccc3O[C@H]2[C@@H](CO)O1`: “inactive”; `COc1cccc(C#Cc2ccc3c(c2)O[C@@H](CN(C)C(C)=O)[C@H](C)CN([C@@H](C)CO)S3(=O)=O)c1`: “inactive”. Next, `COc1ccc(S(=O)(=O)Nc2ccc3c(c2)C(=O)N([C@H](C)CO)C[C@H](C)[C@H](CN(C)Cc2ccc(C(=O)O)cc2)OCCCC[C@@H](C)O3)cc1`: “inactive”; `O=C(C1CCC1)N1CCOCC1`: “inactive”; `Cc1ccc(S(=O)(=O)Nc2ccc3c(c2)C(=O)N([C@H](C)CO)C[C@H](C)[C@@H](CN(C)C(=O)c2ccccc2)OCCCC[C@H](C)O3)cc1`: “inactive”.

Consider `C[C@@H]1CN([C@H](C)CO)C(=O)c2cc(NC(=O)NC3CCCCC3)ccc2O[C@@H](C)CCCCO[C@H]1CN(C)S(=O)(=O)c1ccc(F)cc1`, for which the cytotoxicity call was “inactive”. Turning to `C[C@@H]1CN([C@@H](C)CO)C(=O)c2cc(NC(=O)C3CC3)ccc2O[C@H]1CN(C)S(=O)(=O)c1ccc(Cl)cc1`, the cytotoxicity call was “inactive”.

For the compound `C[C@H](CO)N1C[C@H](C)[C@@H](CN(C)S(=O)(=O)c2cn(C)cn2)Oc2ccc(NS(=O)(=O)c3cn(C)cn3)cc2CC1=O`, the cytotoxicity call is “inactive”. Next, `Cc1noc(C)c1NC(=O)N(C)C[C@H]1OCCCC[C@@H](C)Oc2ccc(NC(=O)Cc3ccccc3)cc2C(=O)N([C@@H](C)CO)C[C@@H]1C`: “inactive”; `COc1ccc(CN(C)C[C@H]2OCCCC[C@H](C)Oc3ccc(NC(=O)Nc4ccc(C(F)(F)F)cc4)cc3C(=O)N([C@H](C)CO)C[C@H]2C)cc1`: “active”; `O=C(C[C@@H]1CC[C@@H]2[C@H](COC[C@H](O)CN2S(=O)(=O)c2ccc(Cl)cc2)O1)N1CCc2ccccc2C1`: “inactive”. The same measure for `C[C@@H]1CN([C@@H](C)CO)C(=O)c2cc(NC(=O)CCC(F)(F)F)ccc2O[C@@H](C)CCCCO[C@H]1CN(C)S(=O)(=O)c1ccc(F)cc1`: “inactive”; for `C[C@H](CO)N1C[C@H](C)[C@@H](CN(C)Cc2ccc(C(=O)Nc3ccccc3N)cc2)Oc2ccc(NC(=O)Nc3ccc(F)cc3)cc2C1=O`: “inactive”. With `C[C@@H]1CN([C@@H](C)CO)C(=O)c2cc(NC(=O)c3ccncc3)ccc2O[C@@H](C)CCCCO[C@@H]1CN(C)Cc1ccccc1`, the cytotoxicity call is “inactive”. The same measure for `Cc1noc(C)c1NC(=O)Nc1cccc2c1O[C@@H](CN(C)S(C)(=O)=O)[C@H](C)CN([C@H](C)CO)C2=O`: “inactive”. The same measure for `C[C@H](CO)N1C[C@H](C)[C@@H](CN(C)Cc2ccccc2)Oc2cc(C#CC(C)(C)O)ccc2S1(=O)=O`: “inactive”; for `CN(C)c1nc(N)nc(CSc2nnnn2C)n1`: “inactive”.

As for `C[C@@H]1CN([C@H](C)CO)C(=O)c2cccc(NC(=O)c3ccncc3)c2O[C@H]1CN(C)S(=O)(=O)c1ccc(F)cc1`, the cytotoxicity call is “inactive”. The same measure for `COC(=O)C[C@@H]1CC[C@H]2[C@H](COc3ccc(NS(=O)(=O)c4ccccc4Cl)cc3C(=O)N2C)O1`: “inactive”. As to `Cc1ccc(S(=O)(=O)Nc2ccc3c(c2)CC(=O)N([C@@H](C)CO)C[C@@H](C)[C@@H](CN(C)Cc2ccc(-c4ccccc4)cc2)O3)cc1`, the cytotoxicity call was “active”. `COc1cccc(S(=O)(=O)N(C)C[C@H]2OCc3cnnn3CCCC(=O)N([C@H](C)CO)C[C@@H]2C)c1`: the cytotoxicity call was “inactive”.

For the compound `COc1ccccc1OCCNCC(O)COc1cccc2[nH]c3ccccc3c12` (stereo not given), the cytotoxicity call is “active”. Consider `O=C(NC1CCCCC1)[C@@H]1C(c2ccc(Cl)cc2)=C(S(=O)(=O)c2ccccc2)C(=O)N1Cc1ccc(-c2ccccc2)cc1`, for which the cytotoxicity call is “inactive”. The same measure for `C[C@H](CO)N1C[C@H](C)[C@@H](CN(C)Cc2ccc(-c3ccccc3)cc2)Oc2ccc(NC(=O)Nc3ccc(C(F)(F)F)cc3)cc2CC1=O`: “active”; for `Cc1ccc(S(=O)(=O)Nc2ccc3c(c2)C(=O)N([C@@H](C)CO)C[C@@H](C)[C@H](CN(C)C(=O)Nc2cccc4ccccc24)OCCCC[C@H](C)O3)cc1`: “inactive”.

Turning to `COCC#Cc1ccc2c(c1)O[C@H](CN(C)C(=O)c1ccccc1F)[C@@H](C)CN([C@H](C)CO)S2(=O)=O`, the cytotoxicity call was “inactive”. On to `CC(C)NC(=O)Nc1ccc2c(c1)C(=O)N([C@@H](C)CO)C[C@@H](C)[C@H](CN(C)C(=O)Nc1ccc(C(F)(F)F)cc1)OCCCC[C@@H](C)O2`, for which the cytotoxicity call was “active”. The same measure for `C[C@H](CO)N1C[C@H](C)[C@H](CN(C)S(=O)(=O)c2ccc3c(c2)OCCCO3)OCc2cn(nn2)CCCC1=O`: “inactive”; for `CC(=O)OCCn1c(=O)[nH]c(=O)c2nsnc21`: “inactive”; for `CCC1C(=O)OCC1Cc1cncn1C.O=[N+]([O-])O` (stereo not given): “inactive”. On to `C[C@@H]1CN([C@@H](C)CO)C(=O)c2cc(NC(=O)c3ccncc3)ccc2O[C@@H](C)CCCCO[C@@H]1CN(C)C(=O)NC1CCCCC1`, for which the cytotoxicity call was “active”. Take `COc1cccc(C(=O)c2ccccc2)c1`: the cytotoxicity call is “inactive”. `C[C@H](CO)N1C[C@H](C)[C@H](CN(C)S(=O)(=O)c2ccc(Cl)cc2)OCCCC[C@H](C)Oc2ccc(NC(=O)Nc3ccc(C(F)(F)F)cc3)cc2C1=O`: the cytotoxicity call was “active”.

Regarding `Cn1ccc(C(=O)N2CC[C@@H]3OCCN(S(C)(=O)=O)[C@@H]3C2)n1`, the cytotoxicity call is “inactive”. Next, `COc1ccc(S(=O)(=O)N(C)C[C@@H]2Oc3ncc(-c4ccccc4)cc3C(=O)N([C@H](C)CO)C[C@@H]2C)cc1`: “inactive”; `Cc1noc(C)c1NC(=O)N(C)C[C@H]1Oc2ccc(NC(=O)Nc3ccc(C(F)(F)F)cc3)cc2CC(=O)N([C@H](C)CO)C[C@@H]1C`: “inactive”.

With `CC[C@H]1OC(=O)[C@H](C)[C@@H](O[C@H]2C[C@@](C)(OC)[C@@H](O)[C@H](C)O2)[C@H](C)[C@@H](O[C@@H]2O[C@H](C)C[C@H](N(C)C)[C@H]2O)[C@](C)(OC)C[C@@H](C)C(=O)[C@H](C)[C@@H](O)[C@]1(C)O`, the cytotoxicity call was “inactive”.

As to `C[C@@H]1CN([C@@H](C)CO)S(=O)(=O)c2ccc(Br)cc2O[C@@H]1CN(C)C(=O)c1ccncc1`, the cytotoxicity call was “inactive”.

With `C[C@H](CO)N1C[C@H](C)[C@@H](CN(C)Cc2ccc(-c3ccccc3)cc2)Oc2ccc(NC(=O)Nc3ccccc3)cc2C1=O`, the cytotoxicity call is “active”. The same measure for `O=C(C[C@H]1CC[C@H]2[C@@H](COC[C@@H](O)CN2S(=O)(=O)c2ccccc2)O1)NCCN1CCCC1`: “inactive”; for `C[C@H]1CN([C@@H](C)CO)C(=O)Cc2cc(NC(=O)Cc3ccccc3)ccc2O[C@H]1CN(C)Cc1ccc(-c2ccccc2)cc1`: “active”. Regarding `C[C@@H]1CCCCO[C@H](CN(C)S(=O)(=O)c2ccc(Cl)cc2)[C@@H](C)CN([C@@H](C)CO)C(=O)c2cc(NS(=O)(=O)c3cccs3)ccc2O1`, the cytotoxicity call is “inactive”. Next, `C[C@@H]1CCCCO[C@H](CN(C)CC2CC2)[C@H](C)CN([C@H](C)CO)C(=O)c2cc(NC(=O)Nc3ccc(C(F)(F)F)cc3)ccc2O1`: “active”; `C[C@H]1CN([C@@H](C)CO)C(=O)c2cc(NC(=O)Nc3ccc(F)cc3)ccc2O[C@@H]1CN(C)S(=O)(=O)c1cn(C)cn1`: “inactive”. The same measure for `O=C(Cc1ccccc1)Nc1ccccc1Sc1ccccc1`: “inactive”; for `Cc1ccc(C(=O)CCNc2ccc3c(c2)oc2ccccc23)o1`: “inactive”; for `N#Cc1cccc(NCCN2CCNC2=O)n1`: “inactive”. Next, `CCCOc1ccc(C(=O)OCCN(CC)CC)cc1N.Cl`: “inactive”; `C[C@H]1CN([C@@H](C)CO)C(=O)c2cccc(NC(=O)c3ccncc3)c2O[C@@H]1CN(C)Cc1ccc2c(c1)OCO2`: “inactive”; `C[C@@H]1CCCCO[C@@H](CN(C)Cc2ccc(C(F)(F)F)cc2)[C@H](C)CN([C@@H](C)CO)C(=O)c2cc(NC(=O)CCC(F)(F)F)ccc2O1`: “active”. Regarding `Cc1noc(C)c1S(=O)(=O)Nc1cccc2c1O[C@H](CN(C)S(=O)(=O)c1c(C)noc1C)[C@H](C)CN([C@@H](C)CO)C2=O`, the cytotoxicity call is “inactive”.

In the case of `C[C@H](O)C#Cc1ccc2c(c1)O[C@@H](CN(C)C(=O)C1CCCCC1)[C@@H](C)CN([C@H](C)CO)S2(=O)=O`, the cytotoxicity call was “inactive”. The same measure for `O=C(N[C@@H]1CC[C@H](CCNS(=O)(=O)c2ccccc2)O[C@@H]1CO)c1cnccn1`: “inactive”. With `C[C@@H]1CN([C@H](C)CO)C(=O)Cc2cc(NC(=O)Nc3ccc(C(F)(F)F)cc3)ccc2O[C@H]1CN(C)Cc1ccc(C(=O)O)cc1`, the cytotoxicity call was “inactive”. The same measure for `COc1ccc(S(=O)(=O)N(C)C[C@@H]2Oc3ccc(NS(C)(=O)=O)cc3CC(=O)N([C@H](C)CO)C[C@@H]2C)cc1`: “inactive”. The same measure for `CO[C@H]1CN(C)C(=O)c2ccc(NS(C)(=O)=O)cc2OC[C@H](C)N(C(=O)c2ccc3c(c2)OCO3)C[C@H]1C`: “inactive”; for `COc1ccc2c3c(n(c2c1)C)[C@@H](CO)N(C[C@]13CCN(CC1)C(=O)Nc1cccc(c1)F)S(=O)(=O)C`: “inactive”; for `C[C@@H]1CN([C@@H](C)CO)C(=O)Cc2cc(NC(=O)Nc3ccc(C(F)(F)F)cc3)ccc2O[C@H]1CN(C)S(=O)(=O)c1ccc(Cl)cc1`: “inactive”.

On to `COc1cccc(NC(=O)N[C@@H]2C=C[C@@H](CC(=O)N3CCOCC3)O[C@@H]2CO)c1`, for which the cytotoxicity call is “inactive”.
